± gives the standard deviation. Whole data set: some 8,200 sequences, median “pre-steady-state target cleavage rate” near 0.024, cut for the highest 2% near 1.3. Many of the other results were omitted from the sample, so the highest values are more common in it than they were.
Tested on: MIWI (PIWIL1) piRISC loaded with L1MC piRNA (30 nt)
Assay: pre-steady-state target cleavage rate (min^-1); MIWI and MILI are mouse PIWI proteins and EfPiwi is from a freshwater sponge; tags in brackets are library labels; higher = faster piRNA-guided slicing of the target
Conditions: guide: L1MC piRNA 5'p-UAACUAAAUACUAUGCAAGCUGUAGGUCCU
Summary of the method: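 At 33 °C in HEPES–potassium acetate buffer, a transcribed, DNA-blocked target RNA library […] was exposed for 0–8 or 0–960 min to 1 nM active affinity-purified piRISC carrying a single synthetic guide, with or without 500 nM GTSF1 partner protein. Uncleaved targets were sequenced and normalised to depth and to weakly complementary targets. With three trials pooled and k3 capped at 0.0001 min^-1, a burst-and-steady-state fit produced the pre-steady-state cleavage rate.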

[1] = auxiliary factor: 500 nM mouse GTSF1
[2] = auxiliary factor: none (no GTSF1)
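Also: 1 nM active piRISC with 0.1 nM target library at 33 °C single turnover.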

Sequence	pre-steady-state target cleavage rate [1]	pre-steady-state target cleavage rate [2]
UGGACCUACACUUGCAUAGUAUUUAGUUA	1.33 ± 0.082	0.045 ± 0.0091
UGGACCUACAGCUUGCAUAGUAUUUAGUAA	1.11 ± 0.064	0.0627 ± 0.014
UCGUCCUACAGCUUGCAUAGUAUUUAGUUA	1.42 ± 0.041	0.0638 ± 0.0093
UGGACCAACAGCUUCCAUAGUAUUUAGUUA	0.0364 ± 0.0068	0.00383 ± 0.0016
UCCUCCUACAGCUUGCAUUGUAUUUACUUA	0.388 ± 0.031	0.0162 ± 0.0032
UCCUGCUACAGCUUGCAUAGUAUAAUGUAA	0.188 ± 0.038	–
UCCACCUAGAGCUUGCAUAGUAUUUAGAUA	0.178 ± 0.032	0.00955 ± 0.0025
UCCUGGAUGUGCUUGCAUAGUAUUUACAUA	0.08 ± 0.017	0.0058 ± 0.0031
AGGACCUACAGCUUGCAUAGUAUUUUAGUUA	1.08 ± 0.058	0.056 ± 0.014
UCCUGGAACAGCUUGCUAUGUAUUUAGUAA	0.0313 ± 0.0087	0.00333 ± 0.002
AGGACCUACAGCUUGGAUAGUAUUUAGAUA	0.527 ± 0.057	0.0218 ± 0.0053
UCCUGGUACAGCUUGCAUUGUAUUUAGAAA	0.0478 ± 0.013	–
UGCUCCUACAGCUUGCAUAGUAUUUAGUUA	1.33 ± 0.047	0.0726 ± 0.012
AGGACCUACAGGAAGCAUAGUAUUUACAAA	0.32 ± 0.064	–
AGGACCUACAGCUCGCAUAGUAUUUAGUUA	1.35 ± 0.068	0.0694 ± 0.013
UGGACCUACAGCUUGCUUAGUAUUAAGUUA	0.454 ± 0.041	0.012 ± 0.0028
UCCUGCUACUCGUUGCAUAGUAUUUACAAA	0.0303 ± 0.0091	–
UCCUGGUACUGCUUGGAUAGUAUUUAGUUA	0.391 ± 0.078	0.0193 ± 0.0036
AGGACCUACAGCUUGCAUAGUAUUAUCUAA	0.404 ± 0.066	–
UCCUGCAACAGCUUGCAUUGUAUUUAGUUA	0.964 ± 0.068	0.0397 ± 0.01

Sequence	pre-steady-state target cleavage rate [1]	pre-steady-state target cleavage rate [2]
UCCUGGAUCCAGCUUGCAUAGUAUUUAGUUA	1.31 ± 0.081	0.0546 ± 0.016
AGGACCGACAGCUUGCAUAGUAUUUAGUUA	1.21 ± 0.058	0.0903 ± 0.017
UCGACCUGCAGCUUGCAUAGUAUUUAGUUA	1.41 ± 0.072	0.0674 ± 0.013
UCCUGGAUGAGCUUGCAUAGUUUUAAGUUA	0.0288 ± 0.0084	0.00673 ± 0.0032
UCCUGGAUGACGCUUGCAUAGUAUUUAGUUA	0.911 ± 0.059	0.0648 ± 0.0085
UGGUCCUACAGCUUGCUUAGUAUUUAGUUA	1.21 ± 0.035	0.0478 ± 0.0087
UCGACGUACAGCUUGGAUAGUAUUUAGUUA	1.24 ± 0.042	0.0503 ± 0.0083
UCCUGGAUGUCCUUGCAUAGUUUUUACUUA	0.00583 ± 0.0041	–
UGGACCUACAGCUUGCAUAGUAUUUACUUA	0.24 ± 0.021	0.0361 ± 0.0058
UCGACCUACAGCUUGGAUAGUAUUUAGAUA	0.444 ± 0.05	0.0181 ± 0.0047
UCCUGGUACAGCUUGCAUGGUAUUUAGUUA	0.891 ± 0.058	0.0741 ± 0.018
AGGUACCUACAGCUUGCAUAGUAUUUAGUUA	1.35 ± 0.21	0.481 ± 0.15
UCCUGCUACAGCUUGCUUAGAAUUUAGUUA	0.247 ± 0.026	0.00845 ± 0.0029
AGGUCCUACAGCUUGCAUAGUAUUUACAAA	0.428 ± 0.076	0.00841 ± 0.003
UCGACCUAGAGCUUGCAUAGUAUUUAGAAA	0.441 ± 0.048	0.00689 ± 0.0021
UCCUGGAACAGCUUGCAAUGUAUUUAGUUA	0.265 ± 0.02	0.00723 ± 0.0039
AGGGACCUACAGCUUGCAUAGUAUUUAGUUA	1.31 ± 0.086	0.102 ± 0.021
UGGAUCCUACAGCUUGCAUAGUAUUUAGUUA	1.37 ± 0.071	0.0869 ± 0.014
AGGACCUUCAGCUUGCAUAGUAUUUAGUAA	1.07 ± 0.079	0.0632 ± 0.012
UCCACCUACAGCUUGCAUAGUAUUUAGUA	0.445 ± 0.043	0.00981 ± 0.0037

Reference: the supplement of paper PMC10338343
